PMC4336329 (PLoS ONE, 2015)
Screen size: about 310,000 compounds; about 14,000 (4.5%) showed an effect of 50% or more. The effect is printed as a negative number. The sample holds strong results, similar compounds and a random draw of the others, so the mix is not that of the screen.

These molecules were tested against human ether-à-go-go-related gene (hERG) potassium channel (human, UniProt Q12809) (assay: primary screen, population patch clamp on CHO cells stably expressing hERG; higher = less effect of the substance).
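Also: peak tail current of the secondary pulse compared with the same well before compound.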

human ether-à-go-go-related gene (hERG) potassium channel, sequence (Q12809 whole entry, looked up): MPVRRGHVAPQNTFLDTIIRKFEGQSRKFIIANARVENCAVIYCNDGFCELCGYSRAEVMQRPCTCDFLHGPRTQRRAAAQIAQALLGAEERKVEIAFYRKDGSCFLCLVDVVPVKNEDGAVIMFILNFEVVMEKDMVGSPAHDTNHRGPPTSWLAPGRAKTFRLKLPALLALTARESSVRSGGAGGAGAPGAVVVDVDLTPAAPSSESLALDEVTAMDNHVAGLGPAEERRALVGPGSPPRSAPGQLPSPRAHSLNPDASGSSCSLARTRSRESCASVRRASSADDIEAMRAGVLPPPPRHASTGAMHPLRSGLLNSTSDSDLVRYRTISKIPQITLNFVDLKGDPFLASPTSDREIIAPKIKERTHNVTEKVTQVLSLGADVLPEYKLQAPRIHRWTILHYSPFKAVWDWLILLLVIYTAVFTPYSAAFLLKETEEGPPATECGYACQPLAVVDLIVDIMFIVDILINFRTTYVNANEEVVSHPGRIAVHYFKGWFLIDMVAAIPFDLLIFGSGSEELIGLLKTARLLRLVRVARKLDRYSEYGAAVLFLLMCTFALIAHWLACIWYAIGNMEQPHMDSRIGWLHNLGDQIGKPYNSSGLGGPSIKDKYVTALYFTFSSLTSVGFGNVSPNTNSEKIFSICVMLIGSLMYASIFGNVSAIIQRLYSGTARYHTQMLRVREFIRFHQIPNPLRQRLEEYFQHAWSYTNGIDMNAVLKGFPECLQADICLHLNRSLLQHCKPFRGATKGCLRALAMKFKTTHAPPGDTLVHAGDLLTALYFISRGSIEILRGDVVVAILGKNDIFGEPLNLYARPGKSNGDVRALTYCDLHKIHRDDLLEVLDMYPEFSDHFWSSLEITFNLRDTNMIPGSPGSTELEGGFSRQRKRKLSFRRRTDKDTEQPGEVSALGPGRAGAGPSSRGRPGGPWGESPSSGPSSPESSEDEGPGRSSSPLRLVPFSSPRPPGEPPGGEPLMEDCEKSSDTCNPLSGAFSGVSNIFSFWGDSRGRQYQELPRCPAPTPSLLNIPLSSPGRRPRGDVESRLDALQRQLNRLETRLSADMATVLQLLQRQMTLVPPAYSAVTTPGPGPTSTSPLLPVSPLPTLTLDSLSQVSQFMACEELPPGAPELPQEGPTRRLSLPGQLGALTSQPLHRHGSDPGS

Row | Compound | hERG current change (%, negative = inhibition) at 10uM
1 | O=C(CN(Cc1ccc(Br)cc1)S(=O)(=O)c1ccccc1)NCc1ccncc1 | -68.8%
2 | CCOc1cc(CN2CCCC(C(=O)c3cccc(C(F)(F)F)c3)C2)ccc1O (centres unmarked) | -61.2%
3 | CSc1nc(N)nc(C(C)C)n1 | -5.59%
4 | COc1ccc(OCC(=O)Nc2cc(NC(=O)c3ccco3)ccc2OC)cc1 | 5.23%
5 | O=C(CN1CCN(S(=O)(=O)c2ccc(Br)cc2)CC1)Nc1ccccc1C(=O)c1ccccc1 | 1.26%
6 | CN(Cc1ccccc1Br)C(=O)CN1C(=O)NC2(CCCCCC2)C1=O | -11.1%
7 | COc1cccc(C(=O)N/N=C/c2ccc(OC)c(COc3ccccc3C(N)=O)c2)c1 | -2.25%
8 | Cl.c1ccc(N2CCCCC2)c(NC2=NCCC2)c1 | -15.5%
9 | CCc1ccc(CN(C)C(=O)C2CCC(=O)N(Cc3ccccn3)C2)cc1 (centres unmarked) | -1.48%
10 | Cc1ccccc1Cn1cc(NC(=O)CCCn2nc([N+](=O)[O-])cc2C)cn1 | -7.52%
11 | CN(CC(=O)Nc1ccccc1Br)C(=O)c1ccccc1-c1nc2ccccc2s1 | -26.3%
12 | CCOC(=O)C1(Cc2ccccc2)CCN(CC2CC=CCC2)CC1 (centres unmarked) | -54.9%
13 | Cc1ccc(CNC(=O)C2C3C=CC(C3)C2C(=O)O)cc1 (centres unmarked) | -3.26%
14 | CS(=O)(=O)c1ccc(-c2cccc(NC(=O)COc3ccccc3)c2)nn1 | -3.45%
15 | Cn1c(SCC(=O)N2CCCC2)nnc1-c1cccs1 | 4.73%
16 | COc1ccc(NC(=O)c2nnn(CC(=O)Nc3ccccc3OC)c2N)c(OC)c1 | 0.272%
17 | CCOC(=O)c1c(C)n(C)c2cc(Br)c(C(=O)OC)cc12 | -11.1%
18 | COc1ccc(N/C=C(\C(C)=O)c2ccc(OC)c(OC)c2)cc1OC | 18.2%
19 | COc1ccccc1OCCCCN1CCCCC1 | -1.89%
20 | CCc1ccc(N(CC(=O)NC2CCCCC2)C(=O)CNC(=O)c2ccco2)cc1 | -13.6%
21 | CCOCC(=O)N1CCN(c2ccc(F)cc2)CC1 | -15.9%
22 | CCN1CCCC1CNC(=O)C(=O)Nc1ccccc1OC (centres unmarked) | -15%

Row | Compound | hERG current change (%, negative = inhibition) at 10uM
23 | NC(=O)c1c(NC(=O)c2cccnc2)sc2c1CCCC2 | 17.5%
24 | COc1ccc(OC)c(CN2CCN(C(=O)Cc3ccccc3)CC2)c1.O=C(O)C(=O)O | -4.63%
25 | Cn1c(N2CCC(C(N)=O)CC2)nc2c1c(=O)n(Cc1ccc(Br)cc1)c(=O)n2C | -57.3%
26 | O=C(NCc1cccnc1)c1nc(-c2ccccc2)n(-c2ccccc2)n1 | -14.7%
27 | CCCCCCNCC(=O)N1CCC(Cc2ccccc2)CC1 | -71.7%
28 | CCN(c1ccccc1)S(=O)(=O)c1ccc(NN)nc1 | -12.2%
29 | CC(=O)N1CCN=C1SCc1ccccc1 | 19.1%
30 | O=C(CSc1nc2ccccc2s1)Nc1ncccn1 | 13.4%
31 | CCOC(=O)C1(CCCc2ccccc2)CCN(C(=O)CN2CCOC2=O)CC1 | 6.35%
32 | COC(=O)c1[nH]c2ccccc2c1NC(=O)CN1CCN(C(=O)c2ccco2)CC1 | -32.8%
33 | COc1ccc(NC(=O)CN(C)C(=O)CSCC(=O)Nc2ccc(C)cc2)cc1 | -0.753%
34 | Cl.OCCCCNCc1cc(Br)ccc1OCc1ccccc1F | -24.7%
35 | CNc1nc(-c2c(C)n(C)c3ccc(OC)cc23)cs1 | 19.2%
36 | COC(=O)c1[nH]c2ccc(F)cc2c1NS(=O)(=O)c1ccc(F)c(C)c1 | 0.344%
37 | Cc1cc(NCCCn2ccnc2)n2nc(C)c(-c3ccc(Cl)cc3)c2n1 | -71.8%
38 | CSc1nc(-c2ccccc2)c(C#N)c(=O)[nH]1 | -5.88%
39 | CSc1ncc(CN2CCC(C(=O)Nc3cccc(-c4cscn4)c3)CC2)cn1 | -35.7%
40 | CCCCc1ccc(NC(=O)N2CCN(c3cc(C)nc4ccccc34)CC2)c(C)c1 | -61.6%
41 | CC(=O)c1cc(CC=C(C)C)c(O)cc1O | -3.51%
42 | Cc1cc(C)n(-c2ccc(Cl)c(C(=O)OCC(=O)N3CCCCC3C)n2)n1 (centres unmarked) | -4.12%
43 | O=C(COC(=O)Cc1ccccc1[N+](=O)[O-])NCc1ccc(Cl)cc1 | -11%
44 | COc1ccc(-n2cc(CNCCCn3ccnc3)c(-c3ccccc3Cl)n2)cc1 | -44.9%

Row | Compound | hERG current change (%, negative = inhibition) at 10uM
45 | CC1=C(C(=O)OC(C)C)C(c2cccs2)N2C(=O)CCSC2=N1 (centres unmarked) | -11.5%
46 | CCN(CC)CCN(C(=O)C1=COCCO1)c1nc2c(OC)ccc(OC)c2s1.Cl | -78.3%
47 | CCOc1ccc(C2N(c3ccc(OC)cc3)C(=O)C3CCCN32)cc1OC (centres unmarked) | -3.49%
48 | CC(=O)Nc1nc(S(=O)(=O)c2ccc(C)cc2)c(Cl)s1 | -8.1%
49 | Cc1cc([N+](=O)[O-])nn1CC(=O)N(C)C1CCCCC1 | -18.6%
50 | Cc1cc(C)cc(NC(=O)CSc2nc3[nH]ncc3c(=O)[nH]2)c1 | 11.8%
51 | Br.Cc1ccc(Cn2c(=N)n(CC(=O)c3ccccc3)c3ccccc32)cc1 | -72.2%
52 | CCOc1ccc(C(CCc2ccccc2)NC(=O)c2ccccc2)cc1OCC (centres unmarked) | -19.1%
53 | CCS(=O)(=O)c1nc(S(=O)(=O)c2ccc(Cl)cc2)c(N2CCCC2)s1 | 10.5%
54 | CN(C)C(CNS(=O)(=O)c1ccc(Cl)cc1)c1cccnc1 (centres unmarked) | 18.2%
55 | CC(C)CCNC(=O)c1ccc2c(SCC(=O)O)c3c(nc2c1)CCCC3 | -2.6%
56 | COc1ccc(F)cc1C(=O)C1CCCN(C(=O)C2=C(C)OCCO2)C1 (centres unmarked) | 1.15%
57 | Cc1nc2ccccc2c(=O)n1-c1cccc(O)c1 | 14.1%
58 | CC(C)(C)c1cc(C(=S)N2CCN(CCO)CC2)cc(C(C)(C)C)c1O | -26.6%
59 | Cc1nc2ccccc2c(=O)n1-c1ccc(F)cc1 | -12.1%
60 | CCCOc1ccc(C(=O)CCC(=O)OCC(=O)Nc2ccc(Oc3ccccc3)cc2)cc1 | -13.3%
61 | COc1cc(CNn2c(C)n[nH]c2=S)cc(Cl)c1OCc1ccc(F)cc1 | 14.4%
62 | CCN(CC)CCn1c2c(c(SCC(=O)NCc3ccccc3)nc1=O)CCCC2 | -31.4%
63 | Cc1cc(N2CCOCC2)n2ncc(-c3ccccc3)c2n1 | -18.5%
64 | O=C(c1cccs1)N1CCCC(N2CCN(c3cccc(C(F)(F)F)c3)CC2)C1 (centres unmarked) | -68.4%
65 | CN(CC(=O)Nc1cccc(F)c1)C(=O)c1cn2ccccc2n1 | -5%
66 | Cc1cc(N2C(=O)C(O)=C(C(=O)c3cccs3)C2c2cccc(Br)c2)no1 (centres unmarked) | 6.05%

Row | Compound | hERG current change (%, negative = inhibition) at 10uM
67 | CCCN(Cc1ccccc1)C(=S)Nc1ccc(C(C)=O)cc1 | -12.1%
68 | COc1ccc(NC(=S)N2CCC(C(=O)c3ccc(C)cc3)CC2)cc1 | -21.9%
69 | CCN(CC(=O)NCc1cccs1)S(=O)(=O)c1cccc(Br)c1 | 11.9%
70 | COc1ccc(CN2CCN(CCc3ccccc3)C(CCO)C2)c(O)c1 (centres unmarked) | -71.7%
71 | COCCn1c(SCC(=O)N2CCCc3ccccc32)nc2cccnc21 | -16.5%
72 | CCOC(=O)C1(CCOc2ccccc2)CCN(Cc2cc(OC)c(O)c(OC)c2)CC1 | -77.6%
73 | O=C(Nc1ccc2c(c1)OC1(CCCC1)O2)C1CC1 | 3.79%
74 | N#Cc1ccc(N2CCOCC2)c([N+](=O)[O-])c1 | -21.7%
75 | Cc1c(C(=O)N/N=C/c2ccoc2)cccc1[N+](=O)[O-] | 9.67%
76 | Cc1ccc(Nc2nnc(SCC(=O)Nc3ncc(S(=O)(=O)c4ccc([N+](=O)[O-])cc4)s3)s2)cc1 | -14.5%
77 | CCCCN(C(=O)c1cc(CC)c(C)s1)c1c(N)n(CCC)c(=O)[nH]c1=O | -20.8%
78 | COc1cc2cc(CN(CCCN3CCOCC3)Cc3nnnn3Cc3ccccc3)c(=O)[nH]c2cc1OC | -20.2%
79 | O=C(Cn1ncc2c(=O)oc3ccccc3c21)NCCc1ccsc1 | -54.2%
80 | CCOc1ccc(Br)cc1/C(C)=N\NC1=NCCN1.Cl | -48.6%
81 | CCn1ncc(Br)c1C(=O)Nc1cc(C(=O)OC)ccc1C(=O)OC | -3.95%
82 | COc1ccc(/C=C(\NC(=O)c2ccccc2)C(=O)NCCN2CCOCC2)cc1 | -34.3%
83 | CCc1ccc(NC(=O)CSc2nc3ccccc3c(=O)n2CCCC(=O)NCCCN2CCOCC2)cc1 | -66.6%
84 | CC1CCCCN1CCNC(=O)c1ccc2c(=O)n(Cc3ccc(Cl)cc3)c(=S)[nH]c2c1 (centres unmarked) | -50.9%
85 | COc1ccc(-c2cc3c(=O)n(CC(=O)NCCCN4CCC(Cc5ccccc5)CC4)ncn3n2)cc1 | -72.4%
86 | Cc1cccc(OCCCC(=O)Nc2ccc(N(C)C)cc2)c1 | -5.54%
